# According to the supplement of paper PMC9694430:
# Key:
# Assay in all cases: thermal shift delta Tm vs DMSO control; higher = stronger stabilization (binding)
# Conditions in all cases: 12.5 µM; protein concentration 2 µM
# LOC_OS01G01410-cb001 = tested on: LOC_OS01G01410-cb001
# In short: (§1)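 Purified, E. coli-expressed rice kinase domain constructs were tested by differential scanning fluorimetry in 96-well plates: 19.5 μl of 2 μM kinase in 100 mM potassium phosphate pH 7.5, 150 mM NaCl, 10% glycerol, 5 × SYPRO Orange, plus compound in DMSO. Fluorescence was read from 25°C to 95°C at 0.05°C/s. Melting temperatures came from Boltzmann fits, and the shift is the triplicate mean relative to protein with DMSO alone.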
# LOC_OS01G02750-cb003 = tested on: LOC_OS01G02750-cb003
# In short: as §1
# LOC_OS01G10900-cb004 = tested on: LOC_OS01G10900-cb004
# In short: as §1
# LOC_OS01G13800-cb001 = tested on: LOC_OS01G13800-cb001
# In short: as §1
# LOC_OS01G14860-cb001 = tested on: LOC_OS01G14860-cb001
# In short: as §1
# LOC_OS01G21960-cb002 = tested on: LOC_OS01G21960-cb002
# In short: as §1
# LOC_OS01G39600-cb002 = tested on: LOC_OS01G39600-cb002
# In short: as §1
# LOC_OS01G48390-cb002 = tested on: LOC_OS01G48390-cb002
# In short: as §1
# LOC_OS01G51400-cb002 = tested on: LOC_OS01G51400-cb002
# In short: as §1
# LOC_OS01G52050-cb004 = tested on: T1, LOC_OS01G52050-cb004
# T1 sequence (whole entry): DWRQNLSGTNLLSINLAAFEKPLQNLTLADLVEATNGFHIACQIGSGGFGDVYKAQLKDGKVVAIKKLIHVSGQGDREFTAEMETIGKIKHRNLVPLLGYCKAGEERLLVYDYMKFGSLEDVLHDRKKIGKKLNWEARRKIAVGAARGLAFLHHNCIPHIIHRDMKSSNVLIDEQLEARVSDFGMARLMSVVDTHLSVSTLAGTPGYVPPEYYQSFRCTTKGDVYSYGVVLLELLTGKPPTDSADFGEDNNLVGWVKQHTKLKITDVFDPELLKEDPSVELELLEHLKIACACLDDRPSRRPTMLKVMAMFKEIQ
# In short: as §1
# LOC_OS01G57100-cb003 = tested on: LOC_OS01G57100-cb003
# In short: as §1
# LOC_OS01G60330-cb001 = tested on: LOC_OS01G60330-cb001
# In short: as §1
# LOC_OS01G60700-cb002 = tested on: LOC_OS01G60700-cb002
# In short: as §1
# LOC_OS01G63280-cb003 = tested on: LOC_OS01G63280-cb003
# In short: as §1
# LOC_OS01G67340-cb003 = tested on: LOC_OS01G67340-cb003
# In short: as §1
# LOC_OS01G70970-cb002 = tested on: LOC_OS01G70970-cb002
# In short: as §1
# LOC_OS02G07810-cb001 = tested on: LOC_OS02G07810-cb001
# In short: as §1
# LOC_OS02G08530-cb003 = tested on: LOC_OS02G08530-cb003
# In short: as §1
# LOC_OS02G14120-cb001 = tested on: LOC_OS02G14120-cb001
# In short: as §1
# LOC_OS02G17970-cb001 = tested on: LOC_OS02G17970-cb001
# In short: as §1
SMILES,thermal shift delta Tm (LOC_OS01G01410-cb001),thermal shift delta Tm (LOC_OS01G02750-cb003),thermal shift delta Tm (LOC_OS01G10900-cb004),thermal shift delta Tm (LOC_OS01G13800-cb001),thermal shift delta Tm (LOC_OS01G14860-cb001),thermal shift delta Tm (LOC_OS01G21960-cb002),thermal shift delta Tm (LOC_OS01G39600-cb002),thermal shift delta Tm (LOC_OS01G48390-cb002),thermal shift delta Tm (LOC_OS01G51400-cb002),thermal shift delta Tm (LOC_OS01G52050-cb004),thermal shift delta Tm (LOC_OS01G57100-cb003),thermal shift delta Tm (LOC_OS01G60330-cb001),thermal shift delta Tm (LOC_OS01G60700-cb002),thermal shift delta Tm (LOC_OS01G63280-cb003),thermal shift delta Tm (LOC_OS01G67340-cb003),thermal shift delta Tm (LOC_OS01G70970-cb002),thermal shift delta Tm (LOC_OS02G07810-cb001),thermal shift delta Tm (LOC_OS02G08530-cb003),thermal shift delta Tm (LOC_OS02G14120-cb001),thermal shift delta Tm (LOC_OS02G17970-cb001)
N#CC(=C(/N)Sc1ccccc1N)/C(C#N)=C(\N)Sc1ccccc1N,1.35 °C,1.84 °C,-0.2 °C,0.46 °C,0.53 °C,0.18 °C,1.48 °C,0.24 °C,0.39 °C,2.41 °C,-0.44 °C,2.17 °C,0.48 °C,2.36 °C,0.77 °C,0.62 °C,1.33 °C,1.04 °C,0.63 °C,0.85 °C
CNC(=O)c1cc(Oc2ccc3nc(N[C@@H]4CCCC[C@H]4O)sc3c2)ccn1,0.03 °C,2.05 °C,1.18 °C,0.41 °C,-0.2 °C,0.67 °C,-0.55 °C,0.91 °C,0.42 °C,0.41 °C,1.55 °C,0.59 °C,1.46 °C,0.76 °C,1.16 °C,0.25 °C,0.97 °C,0.76 °C,-0.02 °C,0.53 °C
CCC(=O)Nc1cccc(Oc2nc(Nc3ccc(N4CCN(C)CC4)cc3OC)ncc2Cl)c1,0.36 °C,1.2 °C,0.23 °C,-0.06 °C,-0.01 °C,0.7 °C,-0.79 °C,0.98 °C,0.38 °C,0.14 °C,0.87 °C,1.08 °C,1.14 °C,0.16 °C,0.44 °C,0.22 °C,0.45 °C,1.46 °C,0.22 °C,0.04 °C
C=CC(=O)Nc1ccc2ncnc(Nc3cccc(Br)c3)c2c1,0.7 °C,-0.16 °C,-0.13 °C,-0.18 °C,0.1 °C,0.15 °C,-12.2 °C,0.59 °C,0.29 °C,0 °C,0.86 °C,0.41 °C,0.96 °C,-0.32 °C,-0.12 °C,0.22 °C,0.8 °C,0.61 °C,-0.18 °C,0.66 °C
C=CC(=O)Nc1cccc(Nc2nc(Nc3ccc(OCCOC)cc3)ncc2F)c1,3.05 °C,0.97 °C,1.01 °C,-0.85 °C,3.77 °C,2.29 °C,-1.51 °C,1.44 °C,0.59 °C,3.59 °C,1.56 °C,8.86 °C,1.84 °C,0.22 °C,0.42 °C,1.81 °C,0.8 °C,3.49 °C,9.32 °C,0.13 °C
CC(C)(CO)n1cc(C(=O)c2cncc(NC(=O)Cc3ccc(Cl)cn3)c2)c2cnc(N)nc21,0.23 °C,0.58 °C,0.35 °C,0.55 °C,0.5 °C,0.13 °C,0.32 °C,0.37 °C,-0.05 °C,2.82 °C,0.95 °C,0.35 °C,0.16 °C,0.14 °C,0.19 °C,0.28 °C,-0.84 °C,0.77 °C,3.51 °C,0.53 °C
Cc1cc(C)c(/C=C2\C(=O)Nc3ccccc32)[nH]1 [Semaxanib (SU5416)],2.4 °C,1.81 °C,0.7 °C,-0.49 °C,0.24 °C,1.45 °C,0.58 °C,1.2 °C,0.58 °C,1.59 °C,1.1 °C,6.76 °C,1.12 °C,0.7 °C,2.32 °C,2.72 °C,1.03 °C,3.63 °C,3.06 °C,1.09 °C
COc1cc(C(=O)N2CCC(N3CCN(C)CC3)CC2)ccc1Nc1ncc2c(n1)N(C)c1ccccc1C(=O)N2C,0.19 °C,0.47 °C,2.12 °C,0.41 °C,-0.08 °C,-0.12 °C,-0.15 °C,0.42 °C,-0.06 °C,-0.4 °C,0.21 °C,0.56 °C,0.5 °C,-0.2 °C,0.17 °C,0.15 °C,0.46 °C,1.92 °C,1.72 °C,0.35 °C
Cc1cc(C(C)Nc2ccccc2)c2nc(N3CCOCC3)cc(=O)n2c1 (stereo not given),1.33 °C,-0.12 °C,0.5 °C,0.23 °C,1.25 °C,0.01 °C,0.8 °C,1.36 °C,0.16 °C,0.56 °C,0.23 °C,1.22 °C,0.52 °C,-0.26 °C,-0.69 °C,0.34 °C,0.27 °C,0.37 °C,0 °C,0.24 °C
CN(C[C@@H]1COCCO1)S(=O)(=O)Nc1ccc2ccc3ncc(-c4cnn(C)c4)cc3c(=O)c2c1,2.9 °C,3.39 °C,1.59 °C,-0.75 °C,0.52 °C,1.85 °C,2.41 °C,0.37 °C,0.29 °C,10.3 °C,2.19 °C,0.33 °C,1.15 °C,1.83 °C,0.51 °C,9.99 °C,1.23 °C,1.58 °C,8.53 °C,0.59 °C
COCCNCc1ccc(-c2cc3nccc(Oc4ccc(NC(=O)C5(C(=O)Nc6ccc(F)cc6)CC5)cc4F)c3s2)nc1 [Sitravatinib (MGCD516)],4.2 °C,7.38 °C,4.89 °C,-0.17 °C,3.69 °C,0.72 °C,0.85 °C,6.78 °C,0.58 °C,4.17 °C,0.24 °C,1.12 °C,-0.27 °C,1.87 °C,7.72 °C,5.29 °C,0.47 °C,2.12 °C,7.48 °C,1.18 °C
OCCn1cc(-c2cnc3nnn(Cc4ccc5ncccc5c4)c3n2)cn1,0.52 °C,0.79 °C,-0.12 °C,-0.25 °C,0.12 °C,0.14 °C,0.11 °C,0.2 °C,0.09 °C,0.09 °C,0.41 °C,0.74 °C,0.46 °C,0.3 °C,-0.64 °C,0.28 °C,0.2 °C,0.45 °C,-0.27 °C,0.49 °C
"Cc1cc(Nc2cc(N3CCN(C)CC3)nc(Sc3ccc(NC(=O)C4CC4)cc3)n2)n[nH]1 [Tozasertib (VX-680, MK-0457)]",6.12 °C,6.08 °C,2.83 °C,0.07 °C,1.86 °C,1.49 °C,10.2 °C,3.05 °C,0.88 °C,1.66 °C,1.29 °C,3.67 °C,1.21 °C,0.58 °C,1.87 °C,2.62 °C,0.91 °C,2.4 °C,7.67 °C,0.93 °C
